Values joined by “and” are separate entries in the source; they are usually repeats but may differ in a detail not shown here. Equal values may be shown once. The source holds several records for some structures; these can differ, active in one and inactive in another. Active and inactive are the calls of the source. Unless noted, calls come from the whole dose curve; as a rule, active = well fitted curve in the direction sought with a large enough effect in the repeat runs; inconclusive = weak or mixed curves; inactive = no such curve, though single readings can be large; an effect the other way counts as inactive or inconclusive.

A short description of assay [1]: qHTS assay to identify small molecule antagonists of the glucocorticoid receptor (GR) signaling pathway - cell viability counter screen (AID 720693). Note: nearly all actives have a fitted effect of over 55% in size. Note: potency is the fitted concentration of half-maximal effect.
The nature of assay [2]: qHTS assay for identifying genotoxic compounds that show differential cytotoxicity against isogenic chicken DT40 cell lines with known DNA damage response pathways - wild type cell line (AID 743012). Note: nearly all actives have a fitted effect of over 60% in size. Note: potency is the fitted concentration of half-maximal effect. Put shortly:
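Parental DNA repair-proficient DT40 cells, 300 per well, were pre-incubated ~0.5 h at 37 C/5% CO2, pin-dosed with compounds in DMSO, then incubated 40 h. Viability was read as CellTiter-Glo luminescence after 30 min at room temperature.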

The nature of assay [3]: qHTS assay for identifying genotoxic compounds that show differential cytotoxicity against isogenic chicken DT40 cell lines with known DNA damage response pathways - Rev3 mutant cell line (AID 743014). Note: nearly all actives have a fitted effect of over 55% in size. Note: potency is the fitted concentration of half-maximal effect. For orientation: In qHTS, concentration-response curves come from the screen itself.
The nature of assay [4]: qHTS assay for identifying genotoxic compounds that show differential cytotoxicity against isogenic chicken DT40 cell lines with known DNA damage response pathways - Rad54/Ku70 mutant cell line (AID 743015). Note: nearly all actives have a fitted effect of over 60% in size. Note: potency is the fitted concentration of half-maximal effect.
Assay [5] in a line: qHTS assay to identify small molecule antagonists of the androgen receptor (AR) signaling pathway - cell viability counter screen (AID 743033; note: nearly all actives have a fitted effect of over 45% in size; note: potency is the fitted concentration of half-maximal effect).
The nature of assay [6]: qHTS assay to identify small molecule antagonists of the androgen receptor (AR) signaling pathway using the MDA cell line - cell viability counter screen (AID 743041; note: nearly all actives have a fitted effect of over 45% in size; note: potency is the fitted concentration of half-maximal effect). In a few lines: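 Viability counter screen run alongside the AR antagonist reporter: cells seeded 5 h before compound, R1881 added, 16 h incubation at 37C without CO2, fluorescent CellTiter-Fluor signal quantified.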

The nature of assay [7]: qHTS assay to identify small molecule antagonists of the thyroid receptor (TR) signaling pathway - cell viability counter screen (AID 743064). Note: nearly all actives have a fitted effect of over 50% in size. Note: potency is the fitted concentration of half-maximal effect. Put shortly: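 In rat pituitary GH3.TRE-Luc reporter cells co-exposed to compound and 1 nM T3 for 23.5 h, cytotoxicity was assessed with CellTiter-Fluor in the same wells, read by fluorescence.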
Assay [8] relates to thyroid hormone receptor (rat, GH3 cells). The assay is described as follows: qHTS assay to identify small molecule agonists of the thyroid receptor (TR) signaling pathway (AID 743066; calls by dose curve).
Assay [9] in a line: qHTS assay to identify small molecule antagonists of the estrogen receptor alpha (ER-alpha) signaling pathway - cell viability counter screen (AID 743074; calls by dose curve;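 note: HEK293 cells carrying ER-alpha-UAS-bla reporter stimulated with 17beta-estradiol; nearly all actives have a fitted effect of over 45% in size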; note: potency is the fitted concentration of half-maximal effect).
Assay [10] can be described thus: qHTS assay to identify small molecule antagonists of the estrogen receptor alpha (ER-alpha) signaling pathway using the BG1 cell line - cell viability counter screen (AID 743081).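 Note: compound given together with 17beta-estradiol as the ER stimulus; nearly all actives have a fitted effect of over 45% in size.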 Note: potency is the fitted concentration of half-maximal effect.
In assay [11] the target is Aromatase (Homo sapiens) (UniProt P11511). In words: qHTS assay to identify aromatase inhibitors (AID 743083). Note: nearly all actives have a fitted effect of over 55% in size. Note: potency is the fitted concentration of half-maximal effect.
A short description of assay [12]: qHTS assay to identify small molecule antagonists of the thyroid receptor (TR) signaling pathway (AID 743065). Note: nearly all actives have a fitted effect of over 55% in size. Note: potency is the fitted concentration of half-maximal effect. In a few lines: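 GH3.TRE-Luc rat pituitary cells carrying two TR response elements driving luciferase were plated for 4 h, given compound plus 1 nM T3 (final), and incubated 23.5 h at 37 C. ONE-Glo luminescence measured reporter inhibition; CellTiter-Fluor fluorescence tracked cytotoxicity.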

In assay [13] the target is Estrogen receptor (Homo sapiens) (UniProt P03372). In words: qHTS assay to identify small molecule antagonists of the estrogen receptor alpha (ER-alpha) signaling pathway (AID 743069; active = well fitted curve in the direction sought with a large enough effect in the signal ratio in the repeat runs, not every such curve was filed as active; inconclusive = weak or mixed curves, or effect the other way; inactive = no such curve, though single readings can be large or run the other way; the % refers to the signal ratio; note: potency is the fitted concentration of half-maximal effect). Put shortly: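 Estradiol-stimulated ER-alpha-UAS-bla HEK293 cells, 18 hr compound exposure at 37C. LiveBLAzer B/G substrate, 2 hr RT, fluorescence read.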
Assay [14] shares this target. The assay is described as follows: qHTS assay to identify small molecule agonists of the estrogen receptor alpha (ER-alpha) signaling pathway (AID 743075; calls by dose curve).
Assay [15] is described as follows: qHTS assay to identify small molecule antagonists of the estrogen receptor alpha (ER-alpha) signaling pathway using the BG1 cell line (AID 743080; calls by dose curve;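 note: BG1 cells stimulated with 17beta-estradiol alongside compound; nearly all actives have a fitted effect of over 25% in size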; note: potency is the fitted concentration of half-maximal effect). The settings on record: BG1Luc4E2 ERE-luciferase antagonist mode, luminescence; activity change, negative = inhibition: at 70.3 µM (top of the series). In a few lines:
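BG1-Luc-4E2 cells (endogenous full-length ER-alpha, stable 4×ERE-luciferase) were starved 5 days in phenol-red-free medium with 10% charcoal-stripped FBS, plated 24 h, then given compound plus 17beta-estradiol for 21.5 h at 37 C; ONE-Glo luminescence read after 30 min.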

Assay [16] deals with Estrogen receptor (Homo sapiens) (UniProt P03372). In words: qHTS assay to identify small molecule agonists of the estrogen receptor alpha (ER-alpha) signaling pathway using the BG1 cell line (AID 743079). Note: nearly all actives have a fitted effect of over 20% in size. Note: potency is the fitted concentration of half-maximal effect. The settings on record: BG1Luc4E2 cells, ERE-luciferase agonist, 22 h; activation: at 70.3 µM (top of the series).
For assay [17], the target named is Androgen receptor (Homo sapiens) (UniProt P10275). The assay is described as follows: qHTS assay to identify small molecule antagonists of the androgen receptor (AR) signaling pathway (AID 743035; active = well fitted inhibition curve with a large enough effect in the signal ratio in the repeat runs, not every such curve was filed as active; inconclusive = weak or mixed curves, or effect the other way; inactive = no such curve, though single readings can be large or run the other way; the % refers to the signal ratio). Put shortly:
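HEK293 cells stably carrying a UAS-driven beta-lactamase reporter (AR-UAS-bla GripTite) were plated for 4 h at 37C, then given compound and the agonist R1881 and incubated 16 h. Reporter activity was read by LiveBLAzer B/G FRET fluorescence after 2 h at room temperature.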

Assay [18] has the same target. In words: qHTS assay to identify small molecule agonists of the androgen receptor (AR) signaling pathway (AID 743036; active = well fitted activation curve with a large enough effect in the signal ratio in the repeat runs, with a control signal flat, not every such curve was filed as active; inconclusive = weak or mixed curves, or effect the other way; inactive = no such curve, though single readings can be large or run the other way; the % refers to the signal ratio). Put shortly: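 Cell-based FRET reporter assay: HEK293 line with a UAS-beta-lactamase construct, compounds added in DMSO, 16 h exposure at 37C, then 2 h substrate step at room temperature and fluorescence intensity read.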
Assay [19] shares this target. The assay is described as follows: qHTS assay to identify small molecule agonists of the androgen receptor (AR) signaling pathway using the MDA cell line (AID 743040; note: nearly all actives have a fitted effect of over 20% in size). In a few lines:
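Luminescence from ONE-Glo, read after 30 min at room temperature, reflects MMTV-driven luciferase in MDA-kb2 cells (AR- and GR-responsive). Treatment lasted 16 h at 37C, 0% CO2.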

The target is the same in assay [20]. In words: qHTS assay to identify small molecule antagonists of the androgen receptor (AR) signaling pathway using the MDA cell line (AID 743042; note: nearly all actives have a fitted effect of over 55% in size). Put shortly:
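MDA-kb2 cells (human breast carcinoma, stably carrying an MMTV-luciferase reporter responsive to AR and GR) were plated at 3,000 cells/well and preincubated 5 hr at 37C, then given compound plus R1881 agonist for 16 h. ONE-Glo luminescence was read.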

Chain of Aromatase (Homo sapiens) (P11511 whole entry, looked up): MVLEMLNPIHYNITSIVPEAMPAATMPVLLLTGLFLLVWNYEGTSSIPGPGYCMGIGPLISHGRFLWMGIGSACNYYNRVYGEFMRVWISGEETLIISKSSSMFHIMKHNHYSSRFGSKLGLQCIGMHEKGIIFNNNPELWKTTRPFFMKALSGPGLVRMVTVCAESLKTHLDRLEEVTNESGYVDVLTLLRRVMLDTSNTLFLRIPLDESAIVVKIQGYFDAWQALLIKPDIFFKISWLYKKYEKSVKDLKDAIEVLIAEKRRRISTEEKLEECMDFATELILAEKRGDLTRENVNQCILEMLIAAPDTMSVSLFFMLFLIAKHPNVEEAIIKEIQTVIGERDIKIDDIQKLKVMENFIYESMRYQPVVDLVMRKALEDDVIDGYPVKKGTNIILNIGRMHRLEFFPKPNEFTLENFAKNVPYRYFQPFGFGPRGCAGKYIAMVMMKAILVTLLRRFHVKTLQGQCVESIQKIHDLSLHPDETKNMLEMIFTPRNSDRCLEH
Chain of Estrogen receptor (Homo sapiens) (P03372 whole entry, looked up): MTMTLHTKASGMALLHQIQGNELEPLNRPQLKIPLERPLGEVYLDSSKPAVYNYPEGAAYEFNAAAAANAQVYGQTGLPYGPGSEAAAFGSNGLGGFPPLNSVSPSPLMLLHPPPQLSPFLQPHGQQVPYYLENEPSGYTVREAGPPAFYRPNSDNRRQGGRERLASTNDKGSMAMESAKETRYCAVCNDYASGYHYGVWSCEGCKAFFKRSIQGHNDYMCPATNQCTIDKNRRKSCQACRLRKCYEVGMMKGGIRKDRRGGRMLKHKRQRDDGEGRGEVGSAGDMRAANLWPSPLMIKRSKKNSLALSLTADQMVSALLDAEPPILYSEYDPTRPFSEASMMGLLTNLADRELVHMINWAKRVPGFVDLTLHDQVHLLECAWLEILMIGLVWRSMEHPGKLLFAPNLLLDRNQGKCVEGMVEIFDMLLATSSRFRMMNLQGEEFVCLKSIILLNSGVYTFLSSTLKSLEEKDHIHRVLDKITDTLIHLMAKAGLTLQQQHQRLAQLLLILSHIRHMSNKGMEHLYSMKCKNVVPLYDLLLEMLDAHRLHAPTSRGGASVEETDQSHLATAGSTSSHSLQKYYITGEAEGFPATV
Chain of Androgen receptor (Homo sapiens) (P10275 whole entry, looked up): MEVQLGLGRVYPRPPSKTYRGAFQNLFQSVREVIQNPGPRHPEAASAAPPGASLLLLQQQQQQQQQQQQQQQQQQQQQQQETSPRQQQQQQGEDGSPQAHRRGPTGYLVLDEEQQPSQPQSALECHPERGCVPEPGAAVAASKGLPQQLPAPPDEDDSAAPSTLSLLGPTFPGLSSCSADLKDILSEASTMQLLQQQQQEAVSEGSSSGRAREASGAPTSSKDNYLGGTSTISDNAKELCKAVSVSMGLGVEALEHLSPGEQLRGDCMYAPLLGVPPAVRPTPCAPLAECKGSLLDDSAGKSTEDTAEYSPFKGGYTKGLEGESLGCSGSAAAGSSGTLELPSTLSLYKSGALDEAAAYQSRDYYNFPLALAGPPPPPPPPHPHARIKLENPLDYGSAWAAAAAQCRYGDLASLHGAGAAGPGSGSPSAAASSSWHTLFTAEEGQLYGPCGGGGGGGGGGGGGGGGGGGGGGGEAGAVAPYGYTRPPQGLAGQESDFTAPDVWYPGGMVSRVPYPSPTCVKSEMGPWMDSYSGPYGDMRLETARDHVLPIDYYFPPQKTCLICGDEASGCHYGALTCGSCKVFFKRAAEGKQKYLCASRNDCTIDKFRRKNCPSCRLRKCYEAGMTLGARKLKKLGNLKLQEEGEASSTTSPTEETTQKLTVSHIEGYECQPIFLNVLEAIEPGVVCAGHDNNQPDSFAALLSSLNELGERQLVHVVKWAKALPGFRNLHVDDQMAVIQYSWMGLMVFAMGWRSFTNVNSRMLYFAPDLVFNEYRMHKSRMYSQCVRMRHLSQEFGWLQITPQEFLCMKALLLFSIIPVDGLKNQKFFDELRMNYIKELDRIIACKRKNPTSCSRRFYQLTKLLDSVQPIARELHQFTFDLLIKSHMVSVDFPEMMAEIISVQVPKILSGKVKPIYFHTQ

In the case of `[O]=[Zr]`, the Potency entry in assay [1], in assay [2], in [3], in assay [4], in assay [5] and in assay [6] was “inactive” throughout. In addition, the Potency entry in assay [7], in assay [8], in [9], in [10] and in [11] was “inactive” each time.

Take `O=C1NCN(c2ccccc2)C12CCN(CCCC(c1ccc(F)cc1)c1ccc(F)cc1)CC2`: the Potency in assay [1] was 21.3 µM (active); in assay [2] it was 6.68 µM (active); in assay [3], 10.6 µM (active); in assay [4], 9.44 µM (active); in assay [6], 29.8 µM (active); in assay [7], 3.35 µM (active). The Potency is 5.96 µM (active) in [12] and 26.6 µM (active) in [10]. In assay [5], the Potency entry is “inactive”.

For the compound `CC(=O)Nc1ccc(O)cc1`, the Potency entry in [1], in [2], in assay [3], in assay [4], in [5] and in [6] was “inactive” each time. Besides, the Potency entry in assay [7], in assay [12], in assay [8], in assay [9], in [10] and in [11] was “inactive” each time.

Turning to `CSc1ccc2c(c1)N(CCC1CCCCN1C)c1ccccc1S2` (stereo not drawn), the Potency is 54.7 µM (active) in assay [1]; 5.96 µM (active) and 21.6 µM (active) in assay [2]; 6.68 µM (active) and 17.2 µM (active) in assay [3]; 9.44 µM (active) and 19.3 µM (active) in [4]; 23.9 µM (active) and 21.8 µM (active) in assay [5]; 7.5 µM (active) and 8.6 µM (active) in assay [7]. Also, the Potency in assay [13] is 23.9 µM [inconclusive] (active); in [9] it was 54.7 µM (active); in assay [10], “inactive and 68.3 µM (active)”; in assay [11] it was 27.2 µM (active). The Potency entry in assay [6], in [14] and in assay [15] was “inactive” throughout.

As for `S=P(N1CC1)(N1CC1)N1CC1`, the Potency entry in assay [1], in assay [5], in [6], in [8], in assay [13] and in assay [9] was “inactive” in each case. For the same compound, the Potency entry in assay [14], in assay [16], in assay [15], in assay [10] and in assay [11] was “inactive” in each case. Besides, the Potency in [2] is 21.1 µM (active); in assay [3], 944 nM (active) and 319 nM (active); in assay [4], 26.6 µM (active) and 11.4 µM (active).

`N[C@@H](CSSC[C@H](N)C(=O)O)C(=O)O`: the Potency entry in assay [1], in [2], in assay [3], in [4], in assay [5] and in [17] was “inactive” throughout. Also, the Potency entry in assay [19], in [6], in [7], in assay [12], in assay [8] and in [9] was “inactive” in each case. The Potency entry in assay [10] and in [11] was “inactive” each time. For the same compound, the call in [18] was inactive.

As to `C[C@@H]1CC[C@H]2C(C)(C)[C@H]3C[C@@]12CC[C@@]3(C)O`, the Potency result in assay [1], in [2], in assay [3], in [4], in assay [5] and in assay [17] was “inactive” each time. Also, the Potency entry in assay [19], in assay [6], in assay [20], in [8], in assay [13] and in [9] was “inactive” throughout. The Potency result in assay [14], in [16], in assay [10] and in [11] was “inactive” throughout. The compound was classed as inactive in assay [18].

For `CCCN(CCc1cccs1)[C@H]1CCc2c(O)cccc2C1`, the Potency result in assay [1], in assay [5], in [19], in [6], in [20] and in assay [8] was “inactive” throughout. For the same compound, the Potency entry in assay [13], in [9], in assay [14], in assay [16], in [15] and in [10] was “inactive” throughout. The Potency is 18.8 µM (active) in assay [2], 26.6 µM (active) in assay [3], 23.7 µM (active) in assay [4] and 26.6 µM (active) in assay [11].

For `CC(C)=C1CC[C@@H](C)CC1=O`, the Potency result in assay [1], in [2], in assay [3], in [4], in assay [5] and in [6] was “inactive” throughout. In addition, the Potency entry in [7], in [12], in [8], in assay [13], in assay [9] and in assay [14] was “inactive” in each case. The Potency entry in assay [10] and in assay [11] was “inactive” throughout.

For `NC(=O)c1ccccc1N`, the Potency entry in assay [1], in assay [2], in assay [3], in assay [4], in [5] and in assay [19] was “inactive” each time. The Potency entry in assay [20], in [7], in [12], in assay [8], in [13] and in [9] was “inactive” each time. In addition, the Potency result in [14], in [16], in assay [15], in assay [10] and in assay [11] was “inactive” in each case.

As for `CCCCCCCC/C=C\CCCCCCCC(=O)OCCOC(=O)CCCCCCC/C=C\CCCCCCCC`, the Potency result in [1], in [2], in assay [3], in assay [4], in assay [5] and in [6] was “inactive” each time. For the same compound, the Potency entry in [12], in assay [8], in assay [9], in assay [14], in assay [15] and in assay [10] was “inactive” throughout. Moreover, the Potency entry in [11] is “inactive”. Also, the Potency in assay [16] is 71.2 µM (active).

Consider `O=S(=O)(O)CCCN1CCOCC1`, for which the Potency result in [1], in [2], in assay [3], in assay [4], in [5] and in assay [6] was “inactive” throughout. For the same compound, the Potency entry in assay [12], in assay [8], in assay [13], in [9], in assay [14] and in assay [16] was “inactive” throughout. Also, the Potency result in assay [15], in assay [10] and in assay [11] was “inactive” throughout.

For `Oc1c(Br)cc(Br)c2cccnc12`, the Potency result in assay [1], in assay [5], in [6], in [14] and in assay [11] was “inactive” throughout. The Potency in [2] was 11.9 µM (active); in [3], 11.9 µM (active); in [4], 13.3 µM (active); in assay [7] it was 26.6 µM (active).

With `CC=O`, the Potency is 25.7 µM (active) in [1]; 0.0717 µM (active) in [2]; 0.057 µM (active) in assay [3]; 0.0717 µM (active) in assay [4]; 22.9 µM (active) in assay [5]; 63.9 µM (active) in assay [6]. In addition, the Potency in [7] was 2.86 µM (active); in assay [12] it was 1.28 µM (active); in assay [9], 57.5 µM (active); in assay [15], 1.61 µM (active); in assay [10], 32 µM (active); in assay [11], 5.08 µM (active).
